Data: PubChem BioAssay
Calls of active or inactive are those of the source.

Legend:
[1] = system: Plasmodium falciparum Sir2 (PF13_0152, Sir2A); assay: Plasmodium falciparum Sir2A binding compounds – biochemical, small-molecule microarray, 635 nm fluorescence, primary screen (AID 1098); conditions: fluorescence 635 nm, higher = more signal;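 note: score merges spot fluorescence intensity with its signal-to-noise ratio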
[2] = probe aDKK1 binding to arrayed compounds – biochemical, biotinylated probe, 635/667 nm fluorescence, primary screen (AID 1099); conditions: small-molecule microarray, higher = more signal;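 note: score merges 667nm spot fluorescence with signal to noise across triplicate slides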
[3] = probe aCHRDL2 binding to arrayed compounds – biochemical, biotinylated probe, 635/667 nm fluorescence, primary screen (AID 1100); conditions: small-molecule microarray, higher = more signal
[4] = change in splice reporter luminescence, either direction, cell-based, HEK293, spliceosome inhibition project, primary screen (AID 1101); conditions: HEK293 splicing luciferase reporter, 24 h, higher = more signal, called active from +8 up or from −8 down;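 note: HEK293 cells carrying a splicing-competent luciferase reporter gene; test concentration not given here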
[5] = molecular target: Fibroblast growth factor 10 (Homo sapiens) (UniProt O15520); assay: compounds binding fibroblast growth factor 10 – biochemical, small-molecule microarray, 635 nm fluorescence, primary screen (AID 1102); conditions: FGF10 binding, fluorescence 635 nm, higher = more signal
[6] = system: glycogen synthase kinase-3 (GSK3A per assay name; protocol says GSK3B); assay: compounds binding glycogen synthase kinase-3 – biochemical, small-molecule microarray, 635 nm fluorescence, GSK3A, primary screen (AID 1103); conditions: fluorescence 635 nm, higher = more signal; note: the record names both GSK3A and GSK3B
[7] = molecular target: Epidermal growth factor receptor (Homo sapiens) (UniProt P00533); assay: compounds binding epidermal growth factor receptor – biochemical, small-molecule microarray, 635 nm fluorescence, primary screen (AID 1104); conditions: EGFR binding, higher = more signal;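 note: score merges 667 nm emission intensity with spot signal to noise over triplicate slides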
[8] = molecular target: Follistatin-related protein 3 (Homo sapiens) (UniProt O95633); assay: compounds binding follistatin-related protein 3 – biochemical, small-molecule microarray, 635 nm fluorescence, primary screen (AID 1105); conditions: FSTL3 binding, higher = more signal;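 note: score merges emission near 667 nm and signal to noise per printed spot across three slides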
[9] = molecular target: Dickkopf-related protein 1 (Homo sapiens) (UniProt O94907); assay: small molecules binding DKK1 protein – biochemical, small-molecule microarray, 635 nm fluorescence scan, primary screen (AID 1106); conditions: higher = more signal;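 note: score merges emission near 667 nm with signal to noise over three replicate slides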
[10] = system: Inhibin beta A chain (activin A); assay: small molecules binding activin A – biochemical, small-molecule microarray, 635 nm fluorescence scan, primary screen (AID 1107); conditions: INHBA, higher = more signal;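 note: mouse activin A protein probed at 4.33 µg/mL on printed slides; score merges bound-protein fluorescence near 667 nm with spot signal-to-noise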
[11] = system: Human papillomavirus type 1a protein E7 (residues 44-93); assay: small molecules binding HPV E7 44-93 – biochemical, small-molecule microarray, residues 44-93, 635 nm fluorescence, primary screen (AID 1108); conditions: fluorescence 635 nm, higher = more signal;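 note: E7 fragment applied at 1 µg/mL in TBST for 1 h at 4 C; score combines spot fluorescence with its signal to noise ratio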
[12] = hepatitis C replication reporter changes, two-sided – Huh7 cells, luciferase reporter, HCV replication inhibitor project, primary screen (AID 1109); conditions: Huh7 HCV replicon luciferase reporter, 48 h; higher = more signal;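 note: huh7 hepatoma cells harbouring a luciferase neomycin HCV replicon reporter; luciferase luminescence as measure of HCV replicon replication; test concentration not given here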
[13] = molecular target: Left-right determination factor 2 (Homo sapiens) (UniProt O00292); assay: small molecules binding LEFTY2 protein – biochemical, small-molecule microarray, 635 nm fluorescence scan, primary screen (AID 1110); conditions: higher = more signal
[14] = molecular target: Calmodulin-1 (Homo sapiens) (UniProt P0DP23); assay: small molecules binding calmodulin-1 with EGTA – biochemical, small-molecule microarray, Cy5-labelled CALM1, profiling panel (AID 1111); conditions: Cy5-CALM1 binding fluorescence, higher = more signal;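 note: labelled calmodulin applied in Tris saline Tween buffer holding calcium plus EGTA and DTT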
[15] = molecular target: Calmodulin-1 (Homo sapiens) (UniProt P0DP23); assay: small molecules binding Ca-loaded calmodulin-1 – biochemical, small-molecule microarray, Cy5-labelled CALM1, plus calcium, artefact control for SMM control-protein annotation, profiling panel (AID 1112); conditions: Cy5-CALM1 binding fluorescence, higher = more signal;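 note: score merges spot fluorescence with signal to noise from triplicate slides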
[16] = probe aWnt5a binding to arrayed compounds – biochemical, biotinylated probe, 635/667 nm fluorescence, primary screen (AID 1113); conditions: small-molecule microarray, higher = more signal;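 note: score merges 667 nm fluorescence intensity with signal-to-noise per printed feature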
[17] = probe aShh binding to arrayed compounds – biochemical, biotinylated probe, 635/667 nm fluorescence, primary screen (AID 1114); conditions: small-molecule microarray, higher = more signal;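 note: probe is biotin-labelled aShh protein from a stem cell growth factor screen; measures binding of labelled protein to compounds printed on the slide; score merges feature fluorescence at 667 nm with signal-to-noise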
[18] = probe aNog binding to arrayed compounds – biochemical, biotinylated probe, 635/667 nm fluorescence, primary screen (AID 1115); conditions: small-molecule microarray, higher = more signal;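 note: probe is biotinylated aNog protein used at 0.15 µg/mL for 1 h at 4 C; z-score combines 667 nm fluorescence of each spot with its signal to noise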
[19] = molecular target: Torsin-1A-interacting protein 1 (Homo sapiens) (UniProt Q5JTV8); assay: compound microarray binding of lysate hLAP1 – cell lysate, small-molecule microarray, COS7 lysate, 635/667 nm fluorescence, primary screen (AID 1116); conditions: 635 nm fluorescence, higher = more signal
[20] = molecular target: Alpha-bungarotoxin (Bungarus multicinctus) (UniProt P60615); assay: compounds binding labelled alpha-BTX control protein – biochemical, small-molecule microarray, Alexa647 label, 635/667 nm fluorescence, artefact control for SMM control protein annotation, profiling panel (AID 1117); conditions: alpha-BTX-A647 binding fluorescence, higher = more signal
Sequence of Alpha-bungarotoxin (Bungarus multicinctus) (P60615 whole entry, looked up): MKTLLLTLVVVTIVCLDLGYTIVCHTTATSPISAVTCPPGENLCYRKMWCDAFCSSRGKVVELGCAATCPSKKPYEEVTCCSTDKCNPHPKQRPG

Sequence of Torsin-1A-interacting protein 1 (Homo sapiens) (Q5JTV8 whole entry, looked up): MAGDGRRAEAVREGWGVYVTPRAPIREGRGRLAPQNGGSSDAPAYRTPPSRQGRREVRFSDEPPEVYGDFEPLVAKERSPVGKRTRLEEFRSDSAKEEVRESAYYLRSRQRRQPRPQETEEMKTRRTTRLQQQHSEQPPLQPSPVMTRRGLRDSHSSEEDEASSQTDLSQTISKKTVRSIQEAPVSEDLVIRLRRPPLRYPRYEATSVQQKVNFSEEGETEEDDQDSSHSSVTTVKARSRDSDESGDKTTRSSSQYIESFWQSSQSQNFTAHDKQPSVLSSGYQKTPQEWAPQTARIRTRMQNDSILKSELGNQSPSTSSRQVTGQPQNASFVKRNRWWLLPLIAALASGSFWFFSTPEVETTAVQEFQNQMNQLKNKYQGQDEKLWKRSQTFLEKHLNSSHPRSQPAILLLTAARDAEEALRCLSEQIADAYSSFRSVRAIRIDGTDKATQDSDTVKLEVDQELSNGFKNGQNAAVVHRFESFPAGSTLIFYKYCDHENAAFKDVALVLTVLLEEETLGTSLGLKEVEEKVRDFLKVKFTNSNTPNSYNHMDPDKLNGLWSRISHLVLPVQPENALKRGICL
Sequence of Left-right determination factor 2 (Homo sapiens) (O00292 whole entry, looked up): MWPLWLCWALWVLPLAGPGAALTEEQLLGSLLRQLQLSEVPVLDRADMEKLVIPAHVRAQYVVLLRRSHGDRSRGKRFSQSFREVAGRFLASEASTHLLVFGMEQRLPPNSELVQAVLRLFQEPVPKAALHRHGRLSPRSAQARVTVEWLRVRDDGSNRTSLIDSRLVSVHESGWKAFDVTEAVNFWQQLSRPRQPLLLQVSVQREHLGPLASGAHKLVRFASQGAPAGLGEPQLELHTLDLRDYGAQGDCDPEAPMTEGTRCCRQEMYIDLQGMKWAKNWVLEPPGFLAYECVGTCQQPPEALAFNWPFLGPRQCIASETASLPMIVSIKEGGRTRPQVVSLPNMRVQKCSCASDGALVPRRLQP
Sequence of Dickkopf-related protein 1 (Homo sapiens) (O94907 whole entry, looked up): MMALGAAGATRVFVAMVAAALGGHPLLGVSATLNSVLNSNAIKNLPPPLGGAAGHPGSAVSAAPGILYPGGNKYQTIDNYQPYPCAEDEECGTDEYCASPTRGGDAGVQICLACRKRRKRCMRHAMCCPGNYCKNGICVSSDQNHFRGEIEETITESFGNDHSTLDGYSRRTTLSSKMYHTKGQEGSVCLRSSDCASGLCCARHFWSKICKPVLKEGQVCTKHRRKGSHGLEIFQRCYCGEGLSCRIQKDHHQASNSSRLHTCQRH
Sequence of Follistatin-related protein 3 (Homo sapiens) (O95633 whole entry, looked up): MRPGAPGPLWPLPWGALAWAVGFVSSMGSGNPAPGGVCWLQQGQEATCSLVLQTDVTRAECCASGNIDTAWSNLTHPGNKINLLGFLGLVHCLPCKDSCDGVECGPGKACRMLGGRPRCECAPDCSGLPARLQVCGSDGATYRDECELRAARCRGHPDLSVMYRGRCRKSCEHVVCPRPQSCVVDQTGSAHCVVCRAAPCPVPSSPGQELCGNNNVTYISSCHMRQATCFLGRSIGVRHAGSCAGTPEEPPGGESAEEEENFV
Sequence of Fibroblast growth factor 10 (Homo sapiens) (O15520 whole entry, looked up): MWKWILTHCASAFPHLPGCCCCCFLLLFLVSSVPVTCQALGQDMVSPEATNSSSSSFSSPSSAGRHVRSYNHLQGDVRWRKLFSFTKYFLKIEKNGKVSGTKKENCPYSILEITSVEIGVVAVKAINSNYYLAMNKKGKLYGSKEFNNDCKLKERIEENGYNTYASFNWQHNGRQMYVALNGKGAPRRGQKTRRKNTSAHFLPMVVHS
Sequence of Epidermal growth factor receptor (Homo sapiens) (P00533 whole entry, looked up): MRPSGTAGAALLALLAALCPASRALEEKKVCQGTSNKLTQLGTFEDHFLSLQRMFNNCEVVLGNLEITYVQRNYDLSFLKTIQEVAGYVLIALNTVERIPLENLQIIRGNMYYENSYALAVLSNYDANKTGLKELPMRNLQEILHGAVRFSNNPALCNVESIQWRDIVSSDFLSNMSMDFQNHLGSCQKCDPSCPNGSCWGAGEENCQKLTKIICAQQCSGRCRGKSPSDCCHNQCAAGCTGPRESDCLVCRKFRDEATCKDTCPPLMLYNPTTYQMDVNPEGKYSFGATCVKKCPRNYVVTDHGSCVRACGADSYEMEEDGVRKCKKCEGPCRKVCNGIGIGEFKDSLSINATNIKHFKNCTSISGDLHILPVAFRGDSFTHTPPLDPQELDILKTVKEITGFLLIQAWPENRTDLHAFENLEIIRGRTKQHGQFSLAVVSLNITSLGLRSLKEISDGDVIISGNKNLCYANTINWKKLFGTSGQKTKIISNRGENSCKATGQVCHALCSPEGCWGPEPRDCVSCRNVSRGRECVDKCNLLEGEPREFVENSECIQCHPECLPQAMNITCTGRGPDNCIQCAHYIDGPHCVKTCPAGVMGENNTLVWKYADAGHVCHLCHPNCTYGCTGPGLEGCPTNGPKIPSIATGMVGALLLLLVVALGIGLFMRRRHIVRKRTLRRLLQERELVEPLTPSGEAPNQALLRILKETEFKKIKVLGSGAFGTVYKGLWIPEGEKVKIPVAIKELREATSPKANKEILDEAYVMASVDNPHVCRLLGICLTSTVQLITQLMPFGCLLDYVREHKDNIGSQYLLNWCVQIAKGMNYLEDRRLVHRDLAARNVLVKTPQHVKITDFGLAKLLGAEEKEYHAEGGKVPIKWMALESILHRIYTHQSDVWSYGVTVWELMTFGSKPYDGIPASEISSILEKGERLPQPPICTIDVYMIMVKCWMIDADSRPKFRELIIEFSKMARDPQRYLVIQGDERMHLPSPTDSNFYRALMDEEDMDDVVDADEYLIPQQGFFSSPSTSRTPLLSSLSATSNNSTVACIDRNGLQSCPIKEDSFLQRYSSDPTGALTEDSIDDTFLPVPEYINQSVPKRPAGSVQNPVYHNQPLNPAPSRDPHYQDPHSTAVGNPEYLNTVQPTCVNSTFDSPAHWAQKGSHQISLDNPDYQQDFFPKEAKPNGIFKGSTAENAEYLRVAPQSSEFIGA

SMILES	composite z-score [1]	composite z-score [2]	composite z-score [3]	z-score [4]	composite z-score [5]	composite z-score [6]	composite z-score [7]	composite z-score [8]	composite z-score [9]	composite z-score [10]	composite z-score [11]	z-score [12]	composite z-score [13]	composite z-score [14]	composite z-score [15]	composite z-score [16]	composite z-score [17]	composite z-score [18]	composite z-score [19]	composite z-score [20]
CN1C(=O)C2C=CC(C(O)C3CC=CCC3)N(Nc3ccccc3)C2C1=O (stereo not given)	1.09	0.642	0.533	1.2 (inactive)	0.989	0.879	1.07	1.45	1.06	1.3	1.24	-0.556	0.76	1.55	0.129	-0.0792	-0.0289	0.897	0.764	1.58
O=C1O[C@@H](c2ccccc2)[C@@H](c2ccccc2)N2[C@@H](c3ccccc3OCCO)[C@]3(C(=O)Nc4ccc(C#CC5=CCCCC5)cc43)[C@@H](C(=O)O)[C@H]12	1.17	0.702	0.51	-2.47 (inactive)	0.289	1.04	0.309	0.87	0.471	1.09	0.799	-2.28	0.0802	1.7	0.957	-0.0539	0.13	0.0014	0.612	1.77
C=C(CCCC)/C(=C/C[C@@H](OC(=O)c1ccncc1)c1ccc(CO)o1)c1cnc2ccccc2c1	0.201	0.144	-0.524	0.0419 (inactive)	1.48	1.32	1.36	1.62	1.53	1.82	-0.41	-1.13	1.48	1.38	-0.0149	0.0973	0.213	0.889	2.1	2.29
COc1ccc([Si](C)(C)[C@@H]2[C@@H](CCO)O[C@]3(C(=O)N(Cc4ccccc4)c4ccccc43)[C@H]2C)cc1	0.183	-0.18	-0.455	-0.535 (inactive)	0.633	0.16	0.187	0.174	0.104	-0.0249	0.566	-1.84	0.224	0.398	0.49	-0.148	-0.217	0.202	0.526	0.124
C=CCN1C(=O)[C@@]2(Cc3ccccc3)N=C(c3ccc(OCCCO)cc3)O[C@H]2c2ccccc21	1.59	1.07	1.19	-0.298 (inactive)	0.534	0.876	0.96	0.956	0.613	0.965	0.974	-2.44	0.525	0.0185	0.192	-0.0814	0.0469	0.79	2.15	1.66
COC(=O)C[C@H]1O[C@]2(C(=O)N(C)c3ccccc32)[C@@H](C)[C@@H]1[Si](C)(C)c1ccc(OC)cc1	0.377	-0.198	-0.514	-1.78 (inactive)	1.29	0.637	0.309	0.558	0.344	-0.27	0.353	-2	1.02	0.0348	-0.327	0.0502	-0.271	-0.141	0.335	0.449
COc1ccc([Si](C)(C)[C@H]2[C@H](CCO)O[C@@]3(C(=O)N(Cc4ccc(N5CCCCC5=O)cc4)c4ccccc43)[C@@H]2C)cc1	1.36	0.175	0.37	1.23 (inactive)	0.345	0.642	0.122	0.55	0.236	0.766	0.247	-4.77	0.139	1.49	1.02	-0.116	0.0141	0.338	0.643	1.7
CO[C@H]1COC(=O)CC=C[C@@H](C)COC(=O)[C@@H](C)NC(=O)CC=C[C@@H]1C	1.35	-0.954	-1.84	-2.81 (inactive)	0.567	0.967	1.39	1.45	2.01	-0.529	-0.291	0.325	1.6	-3.42	-3.57	-0.307	0.238	-0.139	-0.229	-0.706
O=C1c2ccccc2[C@@]2(Cc3ccccc3N(CC(F)(F)F)C2=O)[C@H](c2ccc(CO)cc2)N1C1CCCCC1	0.208	0.117	0.0803	-0.189 (inactive)	0.982	0.88	0.229	0.95	1.02	0.801	0.796	-0.387	0.542	-0.575	0.017	-0.0192	-0.0977	-0.369	0.415	-0.223
COC(=O)[C@@]1(Cc2ccccc2N=[N+]=[N-])N=C(c2ccc(OCCCO)cc2)O[C@H]1c1ccccc1CN=[N+]=[N-]	1.16	0.733	0.771	1.07 (inactive)	0.468	0.393	-0.34	-0.0014	-0.304	1.13	0.403	-3.35	-0.417	0.559	0.0128	-0.0758	-0.136	1.01	0.889	1.28
COc1ccc(C(O)C2C=CC3C(=O)N(C)C(=O)C3N2N2CCCCC2)cc1OCc1ccccc1 (stereo not given)	0.774	1.1	0.851	0.379 (inactive)	0.26	0.636	-0.001	0.371	-0.622	0.986	1.34	0.421	0.0446	0.747	0.738	0.0391	0.462	1.63	0.68	1.87
